Measured values as given in PubChem BioAssay (EPA / NIEHS).
The source made the active and inactive calls. Rule for the calls: active = hit-call score of the fitted dose curve at least 0.9, where 1 is the maximum; inactive = score below 0.9.

assay: CCTE_Mundy_HCI_Cortical_Synap_Neur_Matur_NeuriteSpotCountPerNeuron: CCTE's Synaptogenesis and Neurite Maturation Assay in rat cortical cells for Neurite Spot Count per Neuron Count, Mundy Lab (AID 2284215)
Protocol: CCTE_Mundy_HCI_Cortical_Synap&Neurite_Matur is a multiplexed, cell-based-readout assay that uses rat primary cortical cells with measurements taken at 288.33 hours after chemical dosing in a microplate: 96-well plate.CCTE_Mundy_HCI_Cortical_Synap_Neur_Matur_NeuriteSpotCountPerNeuron is one of eight components of the CCTE_Mundy_HCI_Cortical_Synap&Neurite_Matur assay. It measures synaptogenesis and neurite maturation related to number of neurite-associated synapses (synaptophysin puncta) per neuron using High Content Imaging of fluorescently labelled markers.[…] Using a type of morphology reporter, loss -of-signal activity can be used to understand developmental effects.
Cells are plated onto 96 well plates and allowed 2 hr for attachment to the substrate. At days in vitro (DIV) 5, Cytosine Arabinoside (AraC) is added to arrest glial cell growth. Chemicals are dosed and a media change is performed at DIV 7 of differentiation and is continued through DIV 12 when the experiment is terminated. Cells are fixed with […] and Hoechst Dye. Cells are stained using Millipore Mouse anti-MAP2MAB3418 (1:800) and Millipore Rabbit anti-Synaptophysinsc-1750 (1:250) primary antibodies and Alexa Fluor-488 goat anti-mouse and AlexaFluor-546 goat anti-rabbit secondary antibodies to label neuronal cell nuclei, synapses and neurites. A Cellomics ArrayScan VTi HCS Reader is used for automated image acquisition and analysis of neurite outgrowth.

| Compound | outcome | AC50 |
| --- | --- | --- |
| S=C(S)NCCNC(=S)S.[Mn+2].[S-]C([S-])=NCCN=C([S-])[S-].[Zn+2] | inactive | – |
| CSC(=O)c1cccc2nnsc12 | inactive | – |
| S=C([S-])NCCNC(=S)[S-].[Mn+2] | inactive | – |
| CC(C)(c1ccc(O)cc1)c1ccc(O)cc1 | – | 50 µM (active) |
| CCN(CC)C(=O)c1cccc(C)c1 | inactive | – |
| CCCN(CCC)C(=O)SCC | inactive | – |
| O=C(O)c1ccccc1 | inactive | – |
| Cc1nn(C)c(Oc2ccccc2)c1C=NOCc1ccc(C(=O)OC(C)(C)C)cc1 | – | 0.00181 µM (active) |
| CC1(C)C(C=C(Cl)Cl)C1C(=O)OCc1cccc(Oc2ccccc2)c1 (stereo not given) | – | 8.69 µM (active) |
| C#CCOC(=O)[C@@H](C)Oc1ccc(Oc2ncc(Cl)cc2F)cc1 | inactive | – |
